Compound activity as filed in PubChem BioAssay.
This excerpt belongs to a sample that is enriched for hits.
Pf Dd2 growth: qHTS Primary assay for Inhibitors of Plasmodium falciparum Dd2 growth in vitro | P. falciparum Dd2 growth, SYBR Green, 72 h | AID 1347417, 2020 | 120,000 tested, 4.3% active | Potency, µM (doses to about 28.9 µM), most hits filed as inhibitors; active = well fitted inhibition curve with a large enough effect; note: nearly all actives have a fitted effect of over 65% in size
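Infected erythrocytes (Dd2, 0.3% parasitemia, 2.5% hematocrit final) are added to compound in RPMI-1640/Albumax II medium, grown 72 h at 37C in low oxygen, then lysed with saponin/Triton-X containing SYBR Green and read by fluorescence.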
Large screens that a line does not name were inactive.

COc1ccccc1CN1CC[C@H]2COC(=O)N2c2cc(C)ccc2C1	none
COCCCNC(=O)c1sc2nc(C)c(C(=O)Nc3ccc(Cl)cc3)c(-c3ccc(Br)cc3)c2c1N	none
CCN(C(=O)CN1C(=O)c2ccccc2Sc2ccc(C(=O)OC)cc21)c1cccc(C)c1	Pf Dd2 growth 11.2µM
COC(=O)C1=C(C)NC(=O)NC1c1ccc(O)cc1 (configuration not stated)	none
Fc1ccc(OCCc2noc(C3CCCN3)n2)cc1 (configuration not stated)	none
COCCNC(=O)Cn1cnc2sc(C)c(S(=O)(=O)N3CCN(c4ccccc4OC)CC3)c2c1=O	none
CC1(c2ccccc2)N(Cc2cccnc2)C(=O)OC12CCN(Cc1ccc(F)cc1)CC2 (configuration not stated)	none
Cc1ccc(CC(=O)Nc2ccc(-c3nnc4n3CCCC4)cc2)cc1	none
CCCNC(=O)c1ccc(-n2c(-c3ccccc3)cc3c2CCC(C)C3)cc1 (configuration not stated)	none
CC(=O)N[C@@H]1C[C@H](Cn2cc(C3CC3)nn2)[C@@H](O)[C@H]1O	none
CCCN(CCC)C(=O)C1CCCN(S(=O)(=O)c2cc(Br)cc3c2N(C(=O)CC)CC3)C1 (configuration not stated)	none
COc1ccc(-c2[nH]nc3ncc(-c4ccc(F)cc4OC)nc23)c(C)c1	none
Cc1nc(C)c(C(=O)N2CCC3(CC2)CC(N(C)Cc2ccccc2)CCO3)s1 (configuration not stated)	none
OCCC1CN(CCOc2ccc(F)cc2)CCN1CC1CCCCC1 (configuration not stated)	Pf Dd2 growth 8.91µM
COc1ccccc1CCN1CCCC(CN(C)C(=O)Nc2ccccc2)C1 (configuration not stated)	Pf Dd2 growth 2.2µM
Cc1cnc(=O)[nH]c1SCC(=O)Nc1nc2ccccc2s1	none
Cc1ccc(C2C=C(c3ccccc3)Nc3nc(NS(C)(=O)=O)nn32)cc1 (configuration not stated)	none
Cc1ccc(S(=O)(=O)N(CC(O)Cn2c3ccccc3c3ccccc32)c2cccc(C(N)=O)c2)cc1 (configuration not stated)	Pf Dd2 growth 10µM
CNC(=O)N1CCC(C2CCN(C(=O)c3ccncc3)CC2)C1 (configuration not stated)	none
O=C(O)c1coc(CN2C[C@@H](C(=O)O)[C@H](C3CC3)C2)n1	none
CCOc1ccccc1N1CCN(Cc2ccc(=O)n(CC)c2)CC1	none
CC(=O)N1CC(CO)C2(CCN(C(=O)CC3CCCCC3)CC2)C1 (configuration not stated)	none
Cc1ccc(S(=O)(=O)N2CCC(OC3CCN(Cc4ccccc4)CC3)CC2)cc1C	Pf Dd2 growth 0.89µM
Cn1cc(CN2C[C@H](C(=O)Nc3ccc(F)cc3)C[C@@H]2c2cccc(C(F)(F)F)c2)cn1	none
Cc1ccc(Cc2nc3ccccc3nc2SCC(=O)N2CCN(c3ccc(F)cc3)CC2)cc1	none
Cc1ncsc1CCC(=O)NCc1cc2n(n1)CCN(C(=O)N(C)C)C2	none
CCc1ccccc1NC(=O)N1CCC2(CC1)C(=O)N(CC(=O)NC(C)C)CN2c1ccccc1	none
O=C(NCCCN1CCCc2ccccc21)c1cccnc1N1CC2CC(C1)[C@H]1CCCC(=O)N1C2 (some centres not stated)	none
Cc1ccc(NC(=O)Cn2nc(-c3ccc(F)cc3)c3cnc4ccc(C)cc4c32)cc1	none
CCN1CCN(c2cc(C)c3cc(NC(=O)/C=C/c4ccc(OCCC(C)C)cc4)ccc3n2)CC1	Pf Dd2 growth 1.12µM
CSc1ccc(CNC(=O)c2ccc3c(c2)N(C)C2CCCCN2C3=O)cc1 (configuration not stated)	none
COCCNC(=O)C1(C)CN(Cc2ccccc2)Cc2ccc(N3CCOCC3)nc21 (configuration not stated)	none
O=C(c1ccccc1)N1CCCC(CN2CCOCC2)CC1 (configuration not stated)	none
CC(C)OCCCNC(=O)CC1=C2CCCCC2NC1=O (configuration not stated)	none
COc1cccc(-c2ccnc3nc(CC(C)C)nn23)c1	none
Cc1cc(C)n2nc(CC(=O)NCc3cc(-c4ccco4)on3)nc2n1	none
CCOc1nccnc1NC1CCN(C(=O)Cc2cccs2)CC1	none
Cc1ccccc1C(=O)N[C@H]1[C@H](O)[C@H](O)C[C@@H]1c1ccc(C(F)(F)F)cc1	Pf Dd2 growth 3.5µM
Cc1noc(C)c1CC(=O)N1C[C@@H](COc2ccccc2)[C@H](C(N)=O)C1	none
CCOC(=O)c1nc(Nc2ccc(C(=O)OCC(C)C)cc2)c2ccccc2n1	Pf Dd2 growth 11µM
CC(C)C[C@@H]1N[C@H](C(=O)NCCN2CCOCC2)Cc2cn(Cc3ccccn3)c3cccc1c23	none
Cc1ccc(CN(C)Cc2ccc(F)cc2)cc1	none
COc1ccc2nc([C@H]3CCN(C(=O)COCC(=O)O)C3)[nH]c2c1	none
COc1ccccc1C(=O)Nc1nc2n(n1)C(c1ccc(F)cc1)C=C(c1ccc(Cl)cc1)N2 (configuration not stated)	Pf Dd2 growth 4.47µM
O=C(Nc1ccc([C@H]2OCC(=O)N(CC3CCCCC3)[C@@H]2CO)cc1)c1ccccn1	Pf Dd2 growth 11µM
COc1ccc(C(=O)N[C@@H]2CCC[C@@H]2C(=O)N2CCN(c3ccccn3)CC2)cc1	none
Cn1c(C(=O)N2CCCC2)cc2c1CCN(Cc1ccccc1)C2	none
NC(=O)c1cccc(-c2cc(-c3cccnc3)c3cncn3c2)c1	none
O=C1COCCN1c1cc(-c2cnc3[nH]ccc3c2)cn2cncc12	none
O=C1COc2ccc(-c3ccsc3)nc2CN1Cc1ccccc1	none
COc1ccc(CCNc2ncnc3c2CN(C2CCCC2)C(=O)CN3C)cc1	none
Cc1ccccc1Cn1cc(-c2ccncc2)cc1C(=O)N1CCN(c2ccccc2)CC1	Pf Dd2 growth 3.5µM
Cc1ccc(CNC(=O)c2cnn(-c3ccc(F)cc3F)c2C2CCN(C(=O)OC(C)(C)C)CC2)cc1	Pf Dd2 growth 11µM
CC(C)=CCN1CCCC2(Cc3ccccc3CNC2=O)C1 (configuration not stated)	Pf Dd2 growth 10µM
COc1cccc(C2C(C(=O)Nc3ccc(C)cc3C)=C(C)Nc3nc4ccccc4n32)c1OC (configuration not stated)	none
COc1ccccc1N1CCN(C(CNC(=O)C(=O)NCc2cccnc2)c2cccnc2)CC1 (configuration not stated)	none
O=C(NC[C@H]1OC[C@@H](NC2CCOCC2)[C@@H]1O)c1cccs1	none
Cc1ccc(CC(=O)N2CCN(C(=O)c3nnn4c3COC(c3ccc(F)cc3)C4)CC2)cc1 (configuration not stated)	none
Cc1cc(-c2cc3c(nc2-c2ccccc2)nc(C(=O)NCCN(C)C)n3C)ccn1	none
O[C@@H]1C[C@@H](c2nc(-c3cnccn3)no2)N(Cc2ccc(F)cc2)C1	none
CCn1ccc2cc(S(=O)(=O)N3CCC(C(=O)NCc4ccc(F)cc4)CC3)ccc21	none
O=C(NC[C@@H]1CCN(C(=O)Cc2ccccc2O)C[C@H]1O)C1CCCC1	none
